Measles CPE: protection of cells from measles virus. protection (pct of control), % at 4 µM. 140,000 compounds, 1.5% hits. Measles virus-infected cells, CPE protection, absorbance; in the data active = protection mostly above about 24%, no sharp cut-off; inactive = mostly below about 26%
CYP2C19 inhib: blocks human cytochrome P450 2C19; P33261; CYP2C19 Supersomes, luciferin-H EGE luminescence, 30 min; inhibition, % at 5 µM; 96,000 compounds, 21% hits; AID 778;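 active = CYP2C19 inhibition above a set limit at 5 µM in the primary screen, cut at about 50% in these data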;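 note: plate controls were negative control wells for no effect and 2.5 mM tranylcypromine positive control for full effect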
Target sequence (P33261 whole entry, looked up): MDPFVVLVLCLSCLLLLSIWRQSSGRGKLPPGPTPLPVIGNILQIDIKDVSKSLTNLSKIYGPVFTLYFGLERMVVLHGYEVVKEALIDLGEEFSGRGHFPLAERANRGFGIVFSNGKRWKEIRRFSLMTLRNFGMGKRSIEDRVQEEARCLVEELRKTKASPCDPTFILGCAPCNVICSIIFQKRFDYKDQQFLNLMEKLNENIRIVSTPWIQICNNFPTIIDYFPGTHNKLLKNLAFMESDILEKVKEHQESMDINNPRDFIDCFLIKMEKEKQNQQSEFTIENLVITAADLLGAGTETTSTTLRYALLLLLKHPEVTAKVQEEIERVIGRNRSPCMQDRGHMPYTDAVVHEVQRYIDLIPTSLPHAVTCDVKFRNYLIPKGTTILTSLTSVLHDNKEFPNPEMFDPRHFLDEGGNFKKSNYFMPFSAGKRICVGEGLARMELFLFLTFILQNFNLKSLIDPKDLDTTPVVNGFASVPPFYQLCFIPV
CYP2C9 inh: inhibitors of human CYP2C9; P11712; 96,000 compounds, 20% hits; inhibition, % at 5 µM; CYP2C9 Supersomes, luciferin-H conversion, luminescence;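 active = blocking of liver enzyme CYP2C9 beyond about 50% at 5 µM, limit read from the data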
CYP2C19 activ: activators of human cytochrome P450 2C19; recombinant CYP2C19, luciferin-H EGE luminescence; hits give high values; 0 = fully inhibited enzyme, 1 = untreated enzyme; activation factor at 5 µM; 96,000 tested, under 10 active;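 active = activation factor of at least 2 at 5 µM in the primary screen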;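 note: 0 = wells with 2.5 mM tranylcypromine and 1 = vehicle-only wells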
CYP2C9 activ: increases human cytochrome P450 2C9 activity; 96,000 compounds, 1.4% hits; activation factor at 5 µM; recombinant CYP2C9, luciferin-H conversion, luminescence; hits give high values; factor 1 = untreated enzyme, 0 = blocked;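 active = activation factor of 2 or more for CYP2C9 at a 5 µM dose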;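 note: 0 = sulfaphenazole-blocked wells and 1 = vehicle-only wells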
* hit, by the source's call; nt = not tested or not shown; ! = not active in a repeat. Only some compounds are listed: those with a hit (about 22% of all), similar ones and a draw of the others.

SMILES | Measles CPE | CYP2C19 inhib | CYP2C9 inh | CYP2C19 activ | CYP2C9 activ
O=C(COc1ccc(Br)cc1Br)NC(=S)N1CCCc2ccccc21 | 10 | -9 | 77* | 1.1 | 0.2
CC(=O)c1cccc(S(=O)(=O)NCC2CCCCC2)c1 | 17 | nt | nt | nt | nt
c1ccc(-c2nnc(-c3ccco3)o2)cc1 | 5 | 50* | -15 | 0.5 | 1.1
Cc1c(Cl)cccc1NC(=S)/C(=C(\[O-])c1ccc(Cl)s1)[n+]1ccccc1 | 10 | nt | nt | nt | nt
COc1cc(OC)c(C2SCCS2)c(OC)c1 | 33* | nt | nt | nt | nt
O=C(Nc1nnc(C(F)(F)F)s1)c1ccc(N2C(=O)C3C4C=CC(C4)C3C2=O)cc1 (stereo not drawn) | 27 | -9 | 30 | 1.1 | 0.7
CCC(C)Oc1cccc(C(=O)Nc2ccccc2N2CCOCC2)c1 (stereo not drawn) | 3 | 68* | 73* | 0.3 | 0.3
C(=N\n1cnnc1)/c1ccc(N2CCOCC2)cc1 | 6 | 88* | 65* | 0.1 | 0.3
CCSc1nnc(NC(=O)Cc2ccc(OC)c(S(=O)(=O)N3CCOCC3)c2)s1 | 16 | -4 | 30 | 1 | 0.7
COc1cc(CNC2CCCC2)cc(OC)c1OC | 3 | -2 | -13 | 1 | 1.1
C/C(Cl)=C/Cn1c(=O)c2c(nc(Br)n2Cc2ccccc2)n(C)c1=O | 5 | 11 | 14 | 0.9 | 0.9
NC(=O)c1ccsc1NC(=O)COC(=O)Cc1cccc2ccccc12 | 14 | 97* | -58 | 0 | 1.6
O=C(CCN1CCN(c2ccccn2)CC1)Nc1ccc(F)cc1 | 11 | 9 | 48 | 0.9 | 0.5
O=C(O)CCCCCNS(=O)(=O)c1ccc(Cl)cc1 | 10 | -20 | -22 | 1.2 | 1.2
CCOC(=O)c1sc(NC(=O)c2ccncc2)c(C#N)c1C | 10 | nt | nt | nt | nt
CCCc1nc2ccccc2c(C(=O)OC2CCOC2=O)c1CC (stereo not drawn) | 11 | 53* | 65* | 0.5 | 0.3
CCC(=O)c1ccc(OCC(=O)Nc2nn3cnnc3s2)cc1 | 49 | 29 | 84* | 0.7 | 0.2
Cc1noc(C)c1COC(=O)c1cc(C)n(-c2ccccc2)c1C | 13 | 21 | 38 | 0.8 | 0.6
Cc1ccc(CNC(=O)C(=O)NCC2OCCN2S(=O)(=O)c2ccc3c(c2)OCCO3)cc1 (stereo not drawn) | 11 | nt | nt | nt | nt
O=C1NN=C(c2ccc(Cl)cc2)CC1c1cccc(Cl)c1 (stereo not drawn) | 9 | 68* | 18 | 0.3 | 0.8
CCOC(=O)C1=C(c2cccc(Oc3ccccc3)c2)NC(=S)NC1C (stereo not drawn) | 30 | 100* | 99* | 0 | 0
CCCNC(=O)C(Cc1ccccc1)NS(=O)(=O)c1ccc2c(c1)CCC(=O)N2 (stereo not drawn) | 14 | 8 | 12 | 0.9 | 0.9
CCOC(=O)N1CCN(CCC(=O)Nc2cccc(Br)c2)CC1 | 10 | 65*! | 58*! | 0.3 | 0.4
O=c1c2[nH]c3ccc(Br)cc3c2ncn1CCCn1ccnc1 | 27 | 82* | 89* | 0.2 | 0.1
COc1ccc(-n2cc(C(=O)Nc3cc([N+](=O)[O-])ccc3OC)c3ccccc3c2=O)cc1 | 30 | nt | nt | nt | nt
SMILES | Measles CPE | CYP2C19 inhib | CYP2C9 inh | CYP2C19 activ | CYP2C9 activ
Cc1cc(C)n2nc(-c3ccc(F)cc3)nc2n1 | 23* | 6 | 7 | 0.9 | 0.9
COc1ccccc1-c1noc(-c2ccccc2)n1 | 7 | 52* | 7 | 0.5 | 0.9
COc1ccccc1NC(=O)c1ccc(NC(=O)CSc2nnnn2C)cc1 | 4 | 25 | 6 | 0.8 | 0.9
COc1cc(CCC(=O)Oc2ccc(C(C)=O)cc2)cc(OC)c1OC | 13 | nt | nt | nt | nt
CC(C)NC(=O)c1cc2cc(Br)ccc2oc1=O | 18 | 61* | 50* | 0.4 | 0.5
N#CCCCSc1nnc(CSc2nc3ccccc3s2)n1-c1ccccc1 | nt | 38 | 46 | 0.6 | 0.5
COC(=O)CCn1nnc(-c2ccc(C)cc2)n1 | 5 | 46 | 2 | 0.5 | 1
c1csc(-c2nnsc2-c2nc3ccccc3[nH]2)c1 | 13 | 73* | 27 | 0.3 | 0.7
COc1cc(C(=O)OCC(=O)NCc2ccccc2)cc(NC(=O)c2ccco2)c1OC | 3 | 10 | 7 | 0.9 | 0.9
Cc1ccc(C(=O)OCC(=O)NCCN2C(=O)CSC2=O)cc1 | 8 | nt | nt | nt | nt
Cc1noc(C)c1COc1ccc(C(=O)OC(C)C(=O)Nc2ccc(N3CCOCC3)cc2)cc1 (stereo not drawn) | 6 | 9 | 19 | 0.9 | 0.8
O/N=C1\CCCC\C1=C/c1ccccc1 | 12 | nt | nt | nt | nt
CCCC(=O)Nc1ccc(Cl)c(NC(=S)NC(=O)c2cc3ccccc3o2)c1 | 5 | nt | nt | nt | nt
O=C(NCc1ccco1)C12CC3CC(CC(C3)C1)C2 | 26 | nt | nt | nt | nt
CON(C)c1nc(OCCNC(=O)COc2ccc(Cl)cc2C)nc(N(C)C)n1 | 3 | 36 | 51* | 0.6 | 0.5
CC(=O)c1ccc(N2CCN(C(=O)c3cc4c(-c5ccccc5F)nn(C)c4s3)CC2)cc1 | 4 | 27 | 32 | 0.7 | 0.7
Cc1ccnc(NC(=O)C2CCCN(S(=O)(=O)c3cnc[nH]3)C2)c1 (stereo not drawn) | 14 | 44 | 58* | 0.6 | 0.4
CCOc1ccc(-c2nnc(-c3cccs3)o2)cc1 | 7 | 8 | 18 | 0.9 | 0.8
COc1ccc(-c2nnn(Cc3nn[nH]n3)n2)cc1OC | 18 | 20 | 58* | 0.8 | 0.4
Cc1cccc(NC(=O)c2oc(=O)c3ccccc3c2-c2ccccc2)c1C | 17 | nt | nt | nt | nt
COc1cccc(N2C(=O)CC(N3CCc4ccccc43)C2=O)c1 (stereo not drawn) | 12 | 83* | -43 | 0.2 | 1.4
CCOC(=O)CC(C)(C)/C(C)=N/Nc1ccc([N+](=O)[O-])cc1[N+](=O)[O-] | 6 | nt | nt | nt | nt
O=C(C1CCN(S(=O)(=O)c2cccc3nsnc23)CC1)N1CCc2ccccc21 | 4 | 51* | 44 | 0.5 | 0.6
COc1ccc(N2CCN(CC(O)COc3ccc4c(c3)CCC4)CC2)cc1 (stereo not drawn) | 2 | 58* | -21 | 0.4 | 1.2
CCn1c(/N=C/c2c[nH]c3ccccc23)nc2ccccc21 | 11 | 61* | 90* | 0.4 | 0.1

High-throughput results (PubChem BioAssay)
